# Measured values: PubChem BioAssay
# Active and inactive are the calls of the source.
# Legend:
# [1] = optical density shifts of acrAB sulA E. coli – strain DRC41, OD650, 48 h, E. coli filamentation inducer project, primary screen (AID 1152); details: higher = more signal, called active from +8 up or from −8 down;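 also: E. coli MC1000 strain DRC41 lacking acrAB efflux pump and sulA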
# [2] = probe aLefty1 binding on compound microarray – biochemical, small-molecule microarray, 635/667 nm fluorescence, primary screen (AID 1153); details: higher = more signal;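 also: score merges spot fluorescence with signal-to-noise ratio from the scanned slide images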
# [3] = plasmodial surface anion channel blockers, osmotic lysis – cell-based, P. falciparum Indochina, OD700, 1 h, primary screen (AID 1154); details: P. falciparum Indochina infected RBC osmotic lysis, higher = more signal, called active from +8 up or from −8 down
# [4] = plasmodial surface anion channel blockers, osmotic lysis – cell-based, P. falciparum Indochina, OD700, 2 h, primary screen (AID 1155);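 also: lysis reports solute entry through the parasite surface anion channel PSAC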; details: P. falciparum Indochina infected erythrocytes, higher = more signal, called active from +8 up or from −8 down
# [5] = changes in parasitized red cell lysis, either direction – P. falciparum Indochina, OD700, 3 h, PSAC antagonist project, primary screen (AID 1156); details: P. falciparum-infected erythrocytes, osmotic lysis, higher = more signal, called active from +8 up or from −8 down
# [6] = plasmodial surface anion channel blockers, osmotic lysis – cell-based, P. falciparum Indochina, OD700, 18 h, primary screen (AID 1157); details: P. falciparum Indochina infected erythrocytes, osmotic lysis OD700, 18 h; higher = more signal, called active from +8 up or from −8 down
# [7] = S6 kinase pathway phospho-S6 level changes – cell-based, A549, cytoblot, luminescence, serum-stimulated, primary screen (AID 1158); details: 5 h, higher = more signal;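 also: serum-stimulated A549 lung adenocarcinoma cells; signal is phosphorylated S6 detected by cytoblot immunostaining with HRP secondary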
# [8] = biological target: NADPH oxidase 2 (Homo sapiens) (UniProt P04839); test: compounds shifting NOX2 Amplex Red fluorescence – cell-based, HEK293-NOX2, PMA-stimulated, NOX inhibitor project, primary screen (AID 1159); details: 45 min, higher = more signal, called active from +8 up or from −8 down; also: test concentration not given here
# Chain of NADPH oxidase 2 (Homo sapiens) (P04839 whole entry, looked up): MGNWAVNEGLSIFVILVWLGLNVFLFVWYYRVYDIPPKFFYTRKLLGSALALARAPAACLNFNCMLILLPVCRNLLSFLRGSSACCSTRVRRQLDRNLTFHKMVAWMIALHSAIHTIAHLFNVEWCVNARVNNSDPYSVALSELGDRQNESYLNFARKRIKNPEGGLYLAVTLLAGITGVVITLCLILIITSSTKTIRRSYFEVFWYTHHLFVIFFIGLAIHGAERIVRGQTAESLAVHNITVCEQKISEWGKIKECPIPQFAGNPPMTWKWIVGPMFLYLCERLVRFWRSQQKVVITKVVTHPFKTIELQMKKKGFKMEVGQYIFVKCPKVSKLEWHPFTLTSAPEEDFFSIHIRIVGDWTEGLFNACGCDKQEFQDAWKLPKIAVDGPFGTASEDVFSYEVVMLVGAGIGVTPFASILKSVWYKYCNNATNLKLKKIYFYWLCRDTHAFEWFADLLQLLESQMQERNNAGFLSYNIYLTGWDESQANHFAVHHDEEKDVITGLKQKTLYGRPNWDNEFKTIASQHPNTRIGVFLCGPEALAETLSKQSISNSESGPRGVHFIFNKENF
# [9] = biological target: NADPH oxidase 4 (Homo sapiens) (UniProt Q9NPH5); test: compounds shifting NOX4 Amplex Red fluorescence – cell-based, HEK293-NOX4, tetracycline-induced, NOX inhibitor project, primary screen (AID 1160); details: HEK293-NOX4, Amplex Red H2O2 fluorescence, 45 min; higher = more signal, called active from +8 up or from −8 down
# Chain of NADPH oxidase 4 (Homo sapiens) (Q9NPH5 whole entry, looked up): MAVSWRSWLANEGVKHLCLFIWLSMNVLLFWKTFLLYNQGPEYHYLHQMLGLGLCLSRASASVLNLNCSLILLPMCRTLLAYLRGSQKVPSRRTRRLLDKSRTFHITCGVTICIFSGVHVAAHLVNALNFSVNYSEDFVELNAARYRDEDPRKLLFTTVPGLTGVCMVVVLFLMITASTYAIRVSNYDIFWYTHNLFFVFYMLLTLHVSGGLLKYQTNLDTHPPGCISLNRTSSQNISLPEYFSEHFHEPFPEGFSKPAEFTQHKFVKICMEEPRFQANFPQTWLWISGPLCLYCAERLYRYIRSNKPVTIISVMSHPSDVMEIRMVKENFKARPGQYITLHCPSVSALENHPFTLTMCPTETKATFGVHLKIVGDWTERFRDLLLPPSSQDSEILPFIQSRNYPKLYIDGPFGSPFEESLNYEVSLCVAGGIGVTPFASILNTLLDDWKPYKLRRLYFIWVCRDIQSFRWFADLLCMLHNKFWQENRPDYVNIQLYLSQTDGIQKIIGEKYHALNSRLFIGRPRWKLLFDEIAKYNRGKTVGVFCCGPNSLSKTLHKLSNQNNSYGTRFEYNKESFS
# [10] = biological target: NADPH oxidase 5 (Homo sapiens) (UniProt Q96PH1); test: compounds shifting NOX5 Amplex Red fluorescence – cell-based, HEK293-NOX5, NOX inhibitor project, primary screen (AID 1161); details: HEK293-NOX5, ionomycin, 45 min, higher = more signal
# Chain of NADPH oxidase 5 (Homo sapiens) (Q96PH1 whole entry, looked up): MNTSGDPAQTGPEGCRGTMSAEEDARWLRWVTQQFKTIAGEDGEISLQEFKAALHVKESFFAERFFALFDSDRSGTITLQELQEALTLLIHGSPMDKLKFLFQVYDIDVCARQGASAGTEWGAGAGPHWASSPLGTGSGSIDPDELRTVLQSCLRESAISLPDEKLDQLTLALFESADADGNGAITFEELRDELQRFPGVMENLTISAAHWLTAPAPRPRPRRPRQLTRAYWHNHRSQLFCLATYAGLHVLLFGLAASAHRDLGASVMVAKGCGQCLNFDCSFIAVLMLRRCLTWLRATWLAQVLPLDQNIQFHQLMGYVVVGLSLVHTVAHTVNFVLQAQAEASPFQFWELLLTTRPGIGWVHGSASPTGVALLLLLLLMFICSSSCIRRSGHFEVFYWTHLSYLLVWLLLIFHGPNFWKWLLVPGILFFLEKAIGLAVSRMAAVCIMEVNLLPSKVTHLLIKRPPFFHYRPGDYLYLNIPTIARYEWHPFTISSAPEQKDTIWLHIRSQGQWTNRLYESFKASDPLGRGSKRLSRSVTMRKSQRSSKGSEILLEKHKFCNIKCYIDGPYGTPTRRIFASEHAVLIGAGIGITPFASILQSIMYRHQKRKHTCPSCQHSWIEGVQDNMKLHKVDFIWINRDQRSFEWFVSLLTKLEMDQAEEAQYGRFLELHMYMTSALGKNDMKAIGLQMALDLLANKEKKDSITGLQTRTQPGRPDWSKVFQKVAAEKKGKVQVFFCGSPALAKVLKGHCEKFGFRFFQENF
# [11] = compound effects on lung adenocarcinoma cell viability – A549, calcein-AM fluorescence, 48 h, basal, profiling panel (AID 1162); details: higher = more signal; also: test concentration not given here
# [12] = compound effects on differentiated 3T3-L1 adipocyte viability – cell-based, 3T3-L1 adipocytes, calcein-AM fluorescence, 48 h, basal, profiling panel (AID 1163); details: 3T3-L1 adipocytes viability, higher = more signal; also: test concentration not given here
# [13] = compound effects on hepatocellular carcinoma cell viability – HepG2, calcein-AM fluorescence, 48 h, basal, profiling panel (AID 1164); details: higher = more signal; also: test concentration not given here
# [14] = compound effects on multiple myeloma cell viability – MM1S, calcein-AM fluorescence, 48 h, basal, profiling panel (AID 1165); details: higher = more signal;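 also: viability of MM1S multiple myeloma cells under basal unstimulated conditions; test concentration not given here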
# [15] = calcein-AM signal in unstimulated myeloma cells – cell-based, calcein-AM fluorescence, 48 h, PK04 Diversity Set, profiling panel (AID 1166); details: RPMI8226 myeloma viability, higher = more signal;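 also: cells grown under basal conditions without added stimulus; test concentration not given here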
# [16] = JC-1 mitochondrial signal, unstimulated HepG2 cells – cell-based, JC-1 fluorescence, 24 h, 100 nL compound, profiling panel (AID 1167); details: HepG2 mitochondrial potential, higher = more signal; also: test concentration not given here
# [17] = JC-1 mitochondrial signal, unstimulated adipocytes – cell-based, JC-1 fluorescence, 3T3-L1 adipocytes, 24 h, 100 nL compound, profiling panel (AID 1168); details: JC-1 mitochondrial fluorescence, higher = more signal, called active from +8 up or from −8 down; also: test concentration not given here
# [18] = JC-1 mitochondrial signal, unstimulated myeloma cells – cell-based, JC-1 fluorescence, RPMI8226, 24 h, 100 nL compound, profiling panel (AID 1169); details: JC-1 mitochondrial potential fluorescence, higher = more signal; also: test concentration not given here
# [19] = JC-1 mitochondrial signal, unstimulated MM1S myeloma – cell-based, JC-1 fluorescence, 24 h, 100 nL compound, profiling panel (AID 1170); details: MM1S mitochondrial potential, higher = more signal; also: test concentration not given here
# [20] = resazurin metabolic signal in A549 cells – cell-based, resazurin fluorescence, 24 h, PK04 Diversity Set, profiling panel (AID 1171); details: A549 viability, higher = more signal, called active from +8 up or from −8 down; also: test concentration not given here
Structure (SMILES),z-score [1],composite z-score [2],z-score [3],z-score [4],z-score [5],z-score [6],z-score [7],z-score [8],z-score [9],z-score [10],z-score [11],z-score [12],z-score [13],z-score [14],z-score [15],z-score [16],z-score [17],z-score [18],z-score [19],z-score [20]
CO[C@H]1COC(=O)[C@@H](C)NC(=O)CC=C[C@@H](C)[C@H](OC)COC(=O)CC=C[C@@H]1C,0.394 (inactive),0.0455,1.08 (inactive),-0.211 (inactive),0.237 (inactive),-1.58 (inactive),0.722,0.714 (inactive),0.981 (inactive),0.539,0.606,0.518,0.468,0.377,0.771,1.44,1.86 (inactive),-0.0629,1.06,0.775 (inactive)
COC(=O)[C@@]1(Cc2ccc(OC)cc2)[C@H]2c3cc(C(=O)N(C)C)n(CCc4ccc(OC)c(Br)c4)c3C[C@H]2CN1C(=O)c1ccccc1,-1.52 (inactive),1.61,3.73 (inactive),1.39 (inactive),0.307 (inactive),1.35 (inactive),-0.21,-0.052 (inactive),0.493 (inactive),0.527,-1.55,-1.08,-0.992,-1.6,-4.57,2.92,-1.39 (inactive),-0.855,-2.23,-1.39 (inactive)
C[C@H]1C2[C@H](Cc3ccccc3)NC(=O)[C@]23C(=O)N[C@H](Cc2ccccc2)C(=O)N[C@@H](Cc2ccccc2)C(=O)NC/C=C\C/C=C/C3[C@@H]2O[C@]12C (stereo not given in full),0.839 (inactive),0.305,3.27 (inactive),0.358 (inactive),-0.0925 (inactive),0.0094 (inactive),0.654,0.453 (inactive),1.1 (inactive),1.26,0.373,0.353,0.0599,-0.442,-1.35,1.24,0.4 (inactive),-0.52,0.29,0.276 (inactive)
O=C1OCCC/C=C\[C@H]2OC34C=CCN(CCN5CCOCC5)C(=O)[C@H]3N(CCCCCO)C(=O)[C@@H]4C12 (stereo not given in full),-0.938 (inactive),-0.0984,1.07 (inactive),-0.314 (inactive),-0.566 (inactive),-0.525 (inactive),-0.768,0.796 (inactive),-0.109 (inactive),1.01,0.739,0.216,-0.123,1.1,-0.0521,-1.04,0.348 (inactive),0.329,-0.102,-0.254 (inactive)
COCCOC(=O)N1C(=O)[C@@]2(c3cc(C#CCNC(N)=O)ccc31)[C@H](c1ccc(OCCO)cc1)N1[C@H](c3ccccc3)[C@H](c3ccccc3)OC(=O)[C@H]1[C@@H]2C(=O)Nc1nc2ccccc2s1,2.28 (inactive),0.0844,2.66 (inactive),1.67 (inactive),0.73 (inactive),1.24 (inactive),0.652,0.398 (inactive),-0.211 (inactive),1.12,0.556,1.49,-0.801,-0.139,-0.138,-3.18,2.96 (inactive),-0.964,-1.56,0.708 (inactive)
C[C@H]1COC(=O)[C@H](Cc2ccccc2)NC(=O)[C@@H](C)COC(=O)[C@H](Cc2ccccc2)NC1=O,-0.0556 (inactive),-0.239,0.162 (inactive),-0.643 (inactive),-0.295 (inactive),-1.93 (inactive),1.58,0.915 (inactive),0.838 (inactive),0.253,-0.429,1.27,0.0613,0.244,1.03,0.827,0.382 (inactive),-0.405,0.0881,0.512 (inactive)
O=C(CS)NCCCCCCNC(=O)[C@@H]1C[C@@H]2C(=O)N[C@@H](Cc3ccccc3)C(=O)N2[C@@H]1c1ccc(O)cc1,0.706 (inactive),0.0273,6.26 (inactive),1.52 (inactive),4.5 (inactive),0.595 (inactive),-0.113,1.48 (inactive),0.457 (inactive),0.729,-0.401,0.861,-0.963,-0.0227,0.612,-1.67,-0.654 (inactive),-0.208,-0.716,-0.226 (inactive)
NC(=O)NCC#Cc1ccc2c(c1)[C@]1(C(=O)N2)[C@H](c2ccccc2OCCO)N2[C@H](c3ccccc3)[C@H](c3ccccc3)OC(=O)[C@H]2[C@@H]1C(=O)N1CCN(c2ncccn2)CC1,2.11 (inactive),0.445,3.42 (inactive),0.449 (inactive),0.229 (inactive),-1.44 (inactive),2.08,1.09 (inactive),0.958 (inactive),-0.596,-0.525,0.932,0.238,0.147,0.598,-1.48,1.08 (inactive),-0.356,-0.293,0.157 (inactive)
CC(=O)NCCCC[C@@H]1NC(=O)[C@@H]2C[C@H](C(=O)NCCCCCCN(C)C)[C@H](c3ccc(O)cc3)N2C1=O,1.03 (inactive),-0.0619,1.19 (inactive),-1.12 (inactive),-2.63 (inactive),-2.32 (inactive),-0.0253,-0.498 (inactive),-1.45 (inactive),0.253,-0.378,1.28,-1.04,-0.365,0.495,1.43,0.957 (inactive),0.641,0.925,0.318 (inactive)
